# In all, about 69,000 compounds went through this assay and about 8,600 (12%) showed an effect of 50% or more. This is one part of a sample in which strong results are shown more often than they occur.
# Tested on: Plasmodium berghei
# Assay: Screen against P. berghei liver stage (PbLuc), transformed with Luciferase, at 10uM
# Type: functional, HepG2
# Details: tested at 10 uM
row,SMILES,INHIBITION
1,CN(C)c1ccc(C(=O)N2CCN(CC(O)C(C)(C)C)CC2)nn1 (configuration not stated),7.12%
2,Cc1cccc(=O)n1CCC(=O)N1CCC2(CC1)OCCCC2O (configuration not stated),24.2%
3,O=C(CSc1ccc(F)cc1F)NS(=O)(=O)c1ccc2c(c1)OCCO2,-16.45%
4,CCCS(=O)(=O)N1C[C@@H]2CN(Cc3ccco3)CCO[C@@H]2C1,-32.6%
5,COCC[C@]1(O)CCN(Cc2ccccn2)C[C@H]1C,18.4%
6,Cc1cccn2c(=O)cc(OC(=O)c3ccccc3Cl)nc12,26.7%
7,CS(=O)(=O)CCNC1CCCN(Cc2noc(C3CC3)n2)C1 (configuration not stated),40.4%
8,CS(=O)(=O)CCCNC(=O)C1(c2cccc(Cl)c2)CC1,28.3%
9,c1cn(Cc2ccc(N3CCCN(C4CCCC4)CC3)nc2)cn1,13.5%
10,COc1cccc(OCC2CCCN(C(=O)CCn3ccnc3)C2)c1 (configuration not stated),82.2%
11,COCCN1CCO[C@@H]2CN(C(=O)NCc3ccccc3)CC[C@@H]2C1,7.24%
12,O=C(N1CCCO1)[C@@]12CCO[C@@H]1CCN(Cc1cccnc1)C2,17.4%
13,O=C(NCC1CC1)C1=NOC2(CCN(Cc3ccsc3)C2)C1 (configuration not stated),38.5%
14,Cc1sc2nc(C(F)(F)F)nc(N3CCC(NS(C)(=O)=O)CC3)c2c1C,34.4%
15,CC1CCN(C(=O)[C@@H]2C[C@@H]3CCN(Cc4nccs4)C[C@H]3O2)CC1,53.9%
16,Cc1nc(CN2C[C@@H]3CN(C(=O)c4cnccn4)C[C@@H]3C2)cs1,-13.2%
17,COCCC(=O)N1CCC2(CN(Cc3cccc(Cl)c3)C2)C1,81.2%
18,CCCc1nc(C(=O)NC(COC)c2ccnn2C)cs1 (configuration not stated),16.3%
19,CCN(CC)C(=O)C1CCC2(CCNCC2)CO1 (configuration not stated),2.79%
20,Cc1oncc1C(=O)N[C@@H]1CN(c2ncccn2)C[C@@H]2CCCO[C@@H]21,-34.7%
21,CC1(C)CCN(Cc2ccccc2-c2nc(C(C)(C)C)cc(=O)[nH]2)C1,57.3%
22,Cc1cc(-n2c(C)cn(CN(C)C3CCS(=O)(=O)C3)c2=O)no1 (configuration not stated),38.8%

row,SMILES,INHIBITION
1,O=C(NCCc1nnc[nH]1)Nc1cccc(SC(F)F)c1,51.7%
2,CC(C)(C)n1cc(C#N)cc1NC(=O)CCNC(=O)c1ccco1,26.5%
3,COCCN1C(=O)[C@@H]2CC[C@H]1CN(S(=O)(=O)c1cccc(Cl)c1)C2,32.2%
4,CS(=O)(=O)CCn1ccc(NC(=O)c2c(F)cccc2F)n1,46.1%
5,O=C(NCCCN1CCCC1=O)c1ccc(-n2ccc3ccccc32)s1,-45.5%
6,CN(C)c1ccc(C(CNS(=O)(=O)c2cccs2)N2CCCC2)cc1 (configuration not stated),67.6%
7,CCn1c(CC2CCN(C(=O)C3CNCCO3)CC2)nn(C)c1=O (configuration not stated),47.4%
8,O=c1[nH]c2cc3c(cc2cc1CN1CCCC1c1ccccn1)OCO3 (configuration not stated),6.94%
9,COc1cccc(C(=O)N2CCC(Nc3ccc(C)nn3)CC2)c1,21.5%
10,CN(C)S(=O)(=O)N1CCCC(c2nccn2Cc2cccnc2)C1 (configuration not stated),11.9%
11,Cc1nn(C)c(Cl)c1C1CCCN1C(=O)CCNc1ncccn1 (configuration not stated),-35.7%
12,Cc1cnn(C2CCCN(C(=O)c3ccc(-n4cnnn4)cc3)C2)c1 (configuration not stated),47.4%
13,COc1ncccc1NC(=O)N(C1CC1)C(C)C(C)C (configuration not stated),31.3%
14,Cc1csc2c(N3CCC(Cn4cc(C(C)(C)O)nn4)CC3)ncnc12,79.3%
15,Cc1ccc(CN2CCc3ncnc(-c4ccoc4)c3CC2)o1,-8.28%
16,CN(CCc1noc(C2CC2)n1)C(=O)CN1C(=O)COc2ccccc21,-37.9%
17,CC(C)(C)n1ncc2c(=O)n(CC(=O)NCc3ccccc3Cl)cnc21,71.4%
18,O=C(O)CCNC(=O)Cc1csc(-c2cccc(Cl)c2)n1,25.1%
19,CCCNC(=O)C1CCN(Cc2csc(C(C)C)n2)CC1,42%
20,CCn1cnnc1CNC(=O)c1ccc(Br)cc1F,56.5%
21,CC(C)CN1C[C@@H]2CN(c3cnccn3)C[C@@H]2C1=O,21.3%
22,CCc1nc(C2CCCN2Cc2nnc(C3CCC3)o2)no1 (configuration not stated),41.65%

row,SMILES,INHIBITION
1,O=C1CCCCN1CCCNCc1cnc(C2CCC2)s1,3.87%
2,CCOCC1CN(C(=O)c2ccncn2)Cc2cnn(CC)c21 (configuration not stated),35.7%
3,Cc1cnc2[nH]c(C(F)(F)F)c(CN3CCOCC3)c2c1,-0.232%
4,Cc1sc2nc(C(F)(F)F)nc(N3CCCN(C)CC3)c2c1C,53.9%
5,Cc1nnsc1C(=O)NCc1cccnc1N1CCc2ccccc2C1,5.8%
6,Cc1oncc1C(=O)NCC1(O)CCc2ccccc2C1 (configuration not stated),67.1%
7,Cc1cc(C(=O)Nc2ccc(-c3nnc(N(C)C)o3)cc2)oc1C,22.1%
8,CC(C)n1ncc2c1NC(=O)CC2c1ccccc1Cl (configuration not stated),9.32%
9,O=c1c2ccccc2nnn1CN(CC1CCOC1)C1CC1 (configuration not stated),-5.92%
10,CC(c1ccco1)N(C)C(=O)NCCOc1ccc(C#N)cc1 (configuration not stated),5.94%
11,O=C1C[C@H]2[C@@H](CCN2C(=O)Cc2ccccc2)N1Cc1cccnc1,-6.05%
12,Cc1cccc(C2CCCN2Cc2nc(N)nc(N(C)C)n2)c1C (configuration not stated),35.2%
13,CN(CC(O)C(F)(F)F)C(=O)Nc1cccc(C(F)F)c1 (configuration not stated),40.7%
14,Cc1cccc(CNc2n[nH]c(C)n2)c1,33.1%
15,CSCCC(O)C(=O)N(C)Cc1cnn(-c2ccc(F)cc2)c1 (configuration not stated),24.2%
16,COC(=O)N1CCCCC1C(=O)N1CCN(c2ncccc2C)CC1 (configuration not stated),12.7%
17,Cc1ccc(S(=O)(=O)N2CCC(c3n[nH]cc3C(=O)N(C)C)CC2)cc1,12.8%
18,Cc1ccccc1CC(=O)N1CC[C@@](O)(CNS(C)(=O)=O)[C@H](O)C1,0.301%
19,O=C1NC2(CCN(C(=O)c3ccnnc3)CC2)CC1c1ccccc1 (configuration not stated),-16.9%
20,O=C(NCc1cccnc1)N1CCc2ncnc(C3CC3)c2CC1,-14.3%
21,CCn1cc(S(=O)(=O)NC(CO)Cc2c[nH]c3ccccc23)cn1 (configuration not stated),19.3%
22,Nc1nc2c(c(NC(=O)Nc3ccccc3)n1)CCCC2,32.1%

row,SMILES,INHIBITION
1,Cc1cc(NC(=O)C(C)Nc2cccc(COCc3ccco3)c2)no1 (configuration not stated),11.1%
2,Cc1nnc([C@H]2C[C@H]3OCC[C@H]3N(S(=O)(=O)N(C)C)C2)o1,54.1%
3,NC(=O)CSc1nccc(-c2ccc3c(c2)OCO3)n1,-22.6%
4,CNC(=O)c1cc2c(nc1N(C)C)CCN(c1ncccn1)CC2,63.8%
5,O=C(Nc1ccccc1)N1CCC2(CC(=O)N(c3ccsc3)C2)C1 (configuration not stated),-12.2%
6,CCN(C)c1ncnc2c1CCN(C(=O)c1cccn1C)CC2,52%
7,CC(C)c1cc(C2CCN(Cc3cc(F)cc(F)c3)CC2)[nH]n1,49.5%
8,Cc1ccc(-c2ccnc(N3CCC4(CC3)CNC(=O)C4)n2)c(C)n1,68.9%
9,CC(C(=O)NCCOc1ccc2c(c1)CCC2)n1cncn1 (configuration not stated),-81.3%
10,COc1ccc(C(=O)NCc2ccco2)nn1,9.4%
11,O=C(c1ccc(Br)o1)N1CCCC(n2cncn2)C1 (configuration not stated),11.8%
12,Cc1nc(CCNC(=O)NCc2cccc(N(C)C)n2)cs1,-24.3%
13,O=C(NCC1(COc2cnccn2)C[C@@H](O)[C@@H](O)C1)C1CCCC1 (some centres not stated),-15.7%
14,COCc1cn(CC2CCN(Cc3nc(C)c[nH]3)CC2)nn1,-7.85%
15,Cc1nc(CC(=O)NCCNc2nccc(C(F)(F)F)n2)cs1,22.6%
16,Cc1nc(CN(C)C2CCN(CCc3cccs3)C2)no1 (configuration not stated),39.2%
17,Cc1nc(N2CCCN(C(=O)c3ccsc3)CC2)c2cnn(C)c2n1,14.4%
18,CC(C)(C)NC(=O)CN1CCCNCC1,74.9%
19,COc1ncccc1NC(=O)NCC1CC1,12.2%
20,Cc1ccc(C(=O)O)cc1CNC(=O)CN1CC(C)(C)[C@@](C)(O)C1,28.7%
21,CCc1n[nH]c(C(=O)N2CCN(c3ccc4ccccc4c3)CC2)c1C,61.1%
22,CC(C)CNC(=O)CNC(=O)c1nc(Cc2c(Cl)cccc2Cl)no1,41%

row,SMILES,INHIBITION
1,COCCCN1CCC(C(=O)c2cc(F)ccc2F)CC1,56.4%
2,COc1ccc(-n2ccc(C(=O)N(C)C(C)C3(C)CC3)n2)cc1 (configuration not stated),29.1%
3,OCc1ccc(Cl)c(NCc2cccnc2)c1,3.16%
4,CCN1C(=O)CCC12CCCN(Cc1nccs1)CC2 (configuration not stated),59.7%
5,CC[C@H](C)Nc1ncc(-c2ccn(C3CCN(C(C)=O)CC3)n2)cn1,24.8%
6,Cc1nccn1CCC1CCCCN1Cc1ccc(N(C)C)nc1 (configuration not stated),-38.9%
7,Cc1cc(C)c2cc(CNC(C)C)c3nn(C)c(=O)n3c2c1,64.9%
8,Cc1cnn(CCC(=O)N2CCCC(c3ccn[nH]3)C2)c1 (configuration not stated),-19.4%
9,CCCS(=O)(=O)N1CCC2(CN(c3ccccc3)C(=O)CN2C)C1 (configuration not stated),41.2%
10,CCN(C(C)=O)C(c1ccc(Cl)cc1)c1ccccn1 (configuration not stated),33.7%
11,NC(=O)C1CCN(C(=O)CCSCc2ccccc2)CC1,17.2875%
12,O=C(NC1(c2nnn(CC3CC3)n2)CCCC1)c1ccccc1,42%
13,O=C(C1CCOC1)N1CCC2(CC1)CN(Cc1nccs1)CCO2 (configuration not stated),15.9%
14,Cc1nccn1C1CCCN(C(=O)CCOCC(F)(F)F)C1 (configuration not stated),1.15%
15,Cc1nn(C)c(C)c1C1CCCN1Cc1nc(N)c2ccccc2n1 (configuration not stated),23.4%
16,Cc1ccc(C)c(C(=O)CN2C(=O)c3ccccc3CS2(=O)=O)c1,56.8%
17,COc1cc(N2CCc3ncnc(-c4ccncc4)c3CC2)ncn1,33%
18,O=C(CC1[C@H]2CN(C(=O)CO)C[C@@H]12)Nc1cccnc1 (some centres not stated),42.6%
19,Cc1cnc(N2CC[C@@H]3O[C@@H](COCc4ccccn4)CC[C@@H]32)nc1,41.6%
